Six1-Eya2 blk: qHTS Assay for Inhibitors of the Six1/Eya2 Interaction; AlphaScreen GST-Six1/His-Eya2 binding, biochemical; active compounds read low; hit rate 0.56% among 360,000; AID 651725, 2012; activity change, % (concentration not given with the values); Homeobox protein SIX1 (Homo sapiens) + Protein phosphatase EYA2 (Homo sapiens), …; in the data active means activity change below about -65%; inconclusive means mostly about -30% to -63%
Target sequence (O00167 whole entry, looked up): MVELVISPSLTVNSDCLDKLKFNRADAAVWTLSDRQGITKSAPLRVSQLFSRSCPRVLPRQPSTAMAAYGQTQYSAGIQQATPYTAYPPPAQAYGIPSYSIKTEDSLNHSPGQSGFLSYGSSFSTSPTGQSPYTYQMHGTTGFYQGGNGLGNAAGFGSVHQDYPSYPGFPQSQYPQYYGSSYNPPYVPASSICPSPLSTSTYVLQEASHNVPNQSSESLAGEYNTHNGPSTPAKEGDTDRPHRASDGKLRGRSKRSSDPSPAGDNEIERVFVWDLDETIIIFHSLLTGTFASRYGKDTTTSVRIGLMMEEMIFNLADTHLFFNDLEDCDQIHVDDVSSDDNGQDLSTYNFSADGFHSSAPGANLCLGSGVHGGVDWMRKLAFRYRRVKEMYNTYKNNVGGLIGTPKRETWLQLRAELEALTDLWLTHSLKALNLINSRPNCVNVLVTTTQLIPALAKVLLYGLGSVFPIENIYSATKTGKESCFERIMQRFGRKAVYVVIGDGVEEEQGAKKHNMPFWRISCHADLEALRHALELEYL
Target sequence (Q15475 whole entry, looked up): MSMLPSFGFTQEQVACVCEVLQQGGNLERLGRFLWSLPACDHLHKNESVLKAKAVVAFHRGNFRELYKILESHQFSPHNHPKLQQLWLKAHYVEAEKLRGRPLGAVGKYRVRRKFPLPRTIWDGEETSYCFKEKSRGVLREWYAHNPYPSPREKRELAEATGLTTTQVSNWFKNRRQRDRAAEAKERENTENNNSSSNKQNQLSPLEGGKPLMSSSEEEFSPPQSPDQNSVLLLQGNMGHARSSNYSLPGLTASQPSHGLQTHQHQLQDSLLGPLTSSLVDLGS
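Homogeneous AlphaScreen proximity assay pairing GST-Six1 with His-tagged Eya2 (added as 5X mix: 250 nM and 500 nM) in 50 mM Tris pH 8.0, 300 mM NaCl, 1 mM TCEP. Glutathione donor and nickel acceptor beads; 1 h, 37 °C, dark.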
CtBP-E1A blk: qHTS Assay for Inhibitors of the CtBP/E1A Interaction; AID 651724, 2012; CtBP / adenovirus E1A interaction (AlphaScreen); hit rate 0.49% among 340,000; AlphaScreen GST-E1A/His-CtBP binding, 1536-well; active compounds read low; activity change, % (test concentration not listed); in the data active means activity change below about -65%; inconclusive means mostly about -30% to -63%
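Homogeneous bead-based format: GST-tagged E1A captured on glutathione donor beads, His-tagged CtBP on nickel acceptor beads; compounds precede bead addition by 2 h at 37 °C.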
BAZ2B inh: qHTS Assay for Inhibitors of BAZ2B | AlphaScreen BAZ2B-H3K14Ac peptide displacement | hit rate 4.4% among 360,000 | Bromodomain adjacent to zinc finger domain protein 2B (Homo sapiens), Q9UIF8 | Potency, µM (highest dose often 114 µM), hits mostly inhibitors | AID 504333, 2011; further: nearly all actives have a fitted effect of over 60% in size
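Inhibition is scored as reduced AlphaScreen emission. The BAZ2B/b-H3(5-23)K14Ac complex (50 nM each) in PBS pH 7.4, 0.01% Tween-20 meets compound (up to 110 uM) for 30 min at RT before bead addition.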
JMJD2A Tudor: qHTS Assay for Inhibitors of JMJD2A-Tudor Domain. Lysine-specific demethylase 4A (Homo sapiens), O75164. AlphaScreen JMJD2A-Tudor / H3K4me3 peptide binding. Potency, µM (series often up to 114 µM), actives largely listed as inhibitors. hit rate 4.4% among 390,000. AID 504339, 2011; further: nearly all actives have a fitted effect of over 50% in size
HP1b chromo inh: HTS for Inhibitors of HP1-beta Chromodomain Interactions with Methylated Histone Tails. hit rate 0.56% among 390,000. AlphaScreen HP1-beta / biotin-H3K9me3 peptide binding. Potency, µM (top dose mostly 114 µM), hits mostly inhibitors. Chromobox protein homolog 1 (Homo sapiens), P83916; further: nearly all actives have a fitted effect of over 70% in size
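AlphaScreen: HP1-beta (50 nM) preformed 30 min with biotin-H3(1-18)K9me3 peptide (50 nM) in PBS pH 7.4, 0.01% Tween-20. Compound added for 30 min at RT, then streptavidin donor/nickel chelate acceptor beads (10 ug/mL) for 30 min.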
G9a inh: qHTS Assay for Inhibitors of Histone Lysine Methyltransferase G9a; AID 504332, 2011; Potency, µM (highest dose often 102 µM), usual class: inhibitors; hit rate 8.8% among 350,000; G9a H3K9 monomethylation, AlphaScreen, 2 h; further: nearly all actives have a fitted effect of over 75% in size
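Signal arises when biotinylated H3K9 peptide, once monomethylated, bridges streptavidin donor and antibody-captured acceptor beads. Enzyme at 20 nM was preincubated 15 min with test compounds; peptide 500 nM and SAM 20 uM then reacted for 2 h.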
Large screens that a line does not name were inactive; ! = not confirmed by another sample. Sampled rows, rich in hits. Any-hit rate of the full collection: about 10%. Unless noted, the call rests on the fitted dose curve; in most records, active means well fitted inhibition curve with a large enough effect; inconclusive means small, poorly fitted or top-dose-only effect; inactive means no such curve, though single readings can be large or run the other way.

Cc1ccc2nc(SCc3nc(-c4ccc(Cl)cc4)no3)[nH]c2c1	none (no result: Six1-Eya2 blk, CtBP-E1A blk)
Cc1cc2cc(C)c(SCC(=O)NCc3ccco3)nc2cc1C	BAZ2B inh inconclusive
O=C(CNCc1ccccn1)Nc1cc(C(F)(F)F)ccc1N1CCOCC1	CtBP-E1A blk inconclusive, BAZ2B inh 45µM, JMJD2A Tudor 45µM
CCc1nnc(NC(=O)c2cc(=O)c3cc(C)c(C)cc3o2)s1	none (no result: Six1-Eya2 blk, CtBP-E1A blk)
O=C(COc1ccccc1/C=C1\SC(=S)NC1=O)Nc1ccc(F)cc1	CtBP-E1A blk -85 (no result: BAZ2B inh, G9a inh)
Oc1ccc(C2=Nn3c(nnc3-c3ccco3)SC2)cc1O	Six1-Eya2 blk -89, CtBP-E1A blk -94, BAZ2B inh inconclusive, JMJD2A Tudor 45µM, HP1b chromo inh inconclusive, G9a inh 13µM
OCCNc1nc(N2CCN(c3ccccc3)CC2)nc2ccccc12	G9a inh 79µM
O=C(/C=C\c1ccc(-c2ccccc2)o1)c1ccccc1	BAZ2B inh 32µM, HP1b chromo inh inconclusive, G9a inh 10µM
CC(C)NCCCOc1ccc(Cl)cc1Br	BAZ2B inh inconclusive, JMJD2A Tudor 32µM, HP1b chromo inh inconclusive (no result: G9a inh)
O=C1c2ccccc2C(=O)c2c1ccc(C(=O)N1CCCCC1)c2NCCO	none
CC1CCN(CCCCOc2ccc(C(C)(C)C)cc2)CC1	BAZ2B inh inconclusive, JMJD2A Tudor 20µM, HP1b chromo inh inconclusive, G9a inh 40µM
CC1CCN(CCCCOc2ccc(C(=O)c3ccccc3)cc2)CC1	G9a inh 35µM
COc1cccc(C(=O)COC(=O)c2ccc(NC(C)=O)cc2)c1	none
CCc1c(-c2ccc(OC)cc2)ncn1Cc1cccc(-c2ccccc2)c1	none (no result: BAZ2B inh, JMJD2A Tudor, HP1b chromo inh, G9a inh)
Cc1c(Br)c([N+](=O)[O-])nn1CC(=O)Nc1ccc(Cc2ccncc2)cc1	BAZ2B inh inconclusive, G9a inh 44.7µM
ClCc1csc(-c2ccc(Cl)cc2)n1	none
COc1ccc2cc(C(=O)N/N=C/c3sc4ccccc4c3O)ccc2c1	Six1-Eya2 blk inconclusive, CtBP-E1A blk inconclusive, BAZ2B inh inconclusive, JMJD2A Tudor inconclusive, HP1b chromo inh inconclusive
O=C(COc1c(Br)cc(Br)c2cccnc12)Nc1ccccc1F	BAZ2B inh 50.1µM, G9a inh 44.7µM (no result: CtBP-E1A blk)
CCCCN(C)C(=O)c1ccc2c(=O)n3nc(Nc4cc(C)ccc4C)sc3nc2c1	none (no result: Six1-Eya2 blk, CtBP-E1A blk)
CCN(CC(=O)NC1CCS(=O)(=O)C1)S(=O)(=O)c1cc([N+](=O)[O-])ccc1C (stereo not given)	none
CN(C)c1ccc(C(=O)C(=O)c2ccccc2)cc1	BAZ2B inh inconclusive, JMJD2A Tudor inconclusive, G9a inh inconclusive
O=C(CSc1nnc(-c2cccnc2)n1C1CCCCC1)NC1CCCCC1	none
O=C(NCCOC(=O)C1COc2ccccc2O1)c1cccnc1 (stereo not given)	BAZ2B inh inconclusive, JMJD2A Tudor 40µM, G9a inh 50µM
O=S(=O)(c1ccc2nc(Nc3ccccc3)ccc2c1)N1CCCCC1	BAZ2B inh 39.8µM, JMJD2A Tudor 28.2µM (no result: G9a inh)
Cc1c(C)n(Cc2ccccc2)c2ccc(C(=O)NCCCN3CCOCC3)cc12	BAZ2B inh inconclusive, JMJD2A Tudor 50.1µM, G9a inh 50.1µM
Cc1cc(NCCO)nc(-n2nc(C)cc2C)n1	G9a inh inconclusive
O=C(c1ccc2c(c1)N(Cc1ccccc1F)C(=O)c1ccccc1S2(=O)=O)N1CCC(Cc2ccccc2)CC1	BAZ2B inh inconclusive (no result: Six1-Eya2 blk, CtBP-E1A blk)
CCc1ccc(-n2c(Cc3ccccc3)n[nH]c2=S)cc1	JMJD2A Tudor 22.4µM, G9a inh inconclusive
CN(Cc1ccccc1)Cc1nc2c([nH]1)c(=O)[nH]c(=O)n2C	JMJD2A Tudor 1µM
O=C(N/N=C/c1cccnc1)c1cc2c(ccc3ccccc32)o1	none
COCC(C)NCc1cccc(OC)c1OC (stereo not given)	BAZ2B inh inconclusive, JMJD2A Tudor 1.78µM, HP1b chromo inh inconclusive, G9a inh 17.8µM
NS(=O)(=O)c1ccc(CCNc2nccn(-c3cccc(C(F)(F)F)c3)c2=O)cc1	BAZ2B inh inconclusive (no result: Six1-Eya2 blk, CtBP-E1A blk)
COC(=O)Cn1c(-c2ccc(OC)cc2)c(-c2ccc(OC)cc2)nnc1=O	BAZ2B inh 56µM (no result: CtBP-E1A blk)
CCCOC(=O)c1c(N)sc2c1CCC2	BAZ2B inh inconclusive, JMJD2A Tudor inconclusive, HP1b chromo inh inconclusive, G9a inh 50µM
O=C(O)c1ccc(COc2ccccc2/C=C2/NC(=O)N(c3cccc(Cl)c3)C2=O)cc1	Six1-Eya2 blk inconclusive, BAZ2B inh 79µM, JMJD2A Tudor inconclusive, HP1b chromo inh inconclusive
CCC(/C=C1\Sc2ccc(OC)cc2N1CCO)=C\c1sc2ccc(OC)cc2[n+]1CCO	Six1-Eya2 blk inconclusive, CtBP-E1A blk inconclusive, BAZ2B inh 13µM, JMJD2A Tudor 22µM, HP1b chromo inh 40µM, G9a inh 11µM
Cc1csc(C(=O)O)c1NC(=O)c1cccc([N+](=O)[O-])c1	BAZ2B inh inconclusive
CN(C)CCCN1C(=O)c2oc3ccc(Cl)cc3c(=O)c2C1c1cccnc1 (stereo not given)	G9a inh 50µM
O=C(CSc1nnc(COc2ccc(Cl)cc2)o1)Nc1nccs1	Six1-Eya2 blk -86.9, CtBP-E1A blk inconclusive (no result: BAZ2B inh, JMJD2A Tudor, HP1b chromo inh, G9a inh)
CC(C)C(C(=O)O)N1C(=O)/C(=C/c2cccn2C)SC1=S (stereo not given)	BAZ2B inh inconclusive
O=C(CN1CCN(Cc2ccc3c(c2)OCO3)CC1)NCC(F)(F)F	none
Cc1nc(NC(=O)CN2CCOCC2)sc1C(=O)N(C)C	JMJD2A Tudor 15.8µM, G9a inh inconclusive
COc1cc(C2C(C(C)=O)=C(O)C(=O)N2c2ccc(Br)cn2)ccc1O (stereo not given)	BAZ2B inh inconclusive, JMJD2A Tudor 89.1µM
COc1ccc(-n2c(SCC(=O)O)nc3sc4c(c3c2=O)CCCC4)cc1	G9a inh inconclusive
Cc1c(Cl)cccc1NC(=S)NC(=O)c1cncc(Br)c1	none (no result: BAZ2B inh, G9a inh)

Source: PubChem (National Center for Advancing Translational Sciences (NCATS))
